# In all, about 48,000 compounds went through this assay and about 13,000 (27%) showed an effect of 50% or more. Some of the results follow.
# System: Wolbachia pipientis
# Assay: Anti-Wolbachia Cell-Based Screen
# Assay type: functional
# Set-up: scale not given: in the data most compounds retested in dose-response had high values
# Conditions: 5 µM
row,SMILES,Percent Effect
1,CC(C)c1nc(CNc2ccc(N3CCC(CO)CC3)cn2)cs1,0.232%
2,O=C(c1ccc2nccn2c1)N(CCO)Cc1ccccc1F,-19.18%
3,NC(=O)c1cnc(-c2ccccc2)nc1CCNC(=O)CN1CCCC1,124.4%
4,c1ccc(Cc2nc(CNC3CCC4(CCNCC4)CC3)no2)cc1,94.06%
5,O=C(c1cnccn1)N1CCc2ncnc(C3CCOC3)c2CC1 (centres undefined),-0.4646%
6,Cc1ccc(S(=O)(=O)N2CCCC3(CCCN3S(C)(=O)=O)C2)cc1F (centres undefined),98%
7,COc1cccc(CCCNC(=O)N2CCC(O)(C(F)(F)F)C2)c1 (centres undefined),-22.68%
8,CN(Cc1ccco1)[C@@H]1CN(CC2CCOCC2)C[C@@H]2CCCO[C@@H]21.O=C(O)C(F)(F)F.O=C(O)C(F)(F)F,2.943%
9,O=C(Cc1cn2ccsc2n1)N(Cc1ccco1)CC1CCCO1 (centres undefined),1.448%
10,Cn1cc(C(=O)N2CCCC2c2ccc3c(c2)OCCO3)ccc1=O (centres undefined),14.96%
11,Cc1cccc(NC(=O)c2ccc(-n3cncn3)nn2)n1,-9.734%
12,CCn1nc(C)cc1C(=O)NCc1cccnc1N(C)C,-6.394%
13,Cc1ccc(NC(=O)[C@@H]2C[C@H](C(=O)O)CN(Cc3sccc3C)C2)cn1,101.2%
14,Cc1nc[nH]c1-c1nccn1-c1cccc(CN2CCCC2)c1,12.04%
15,COc1ccc(CC2CN(C(=O)c3coc(C)n3)CCO2)cc1 (centres undefined),123%
16,Clc1ccccc1OC1CCN(CC2CCOC2)CC1 (centres undefined),-1.584%
17,CNC(=O)COc1cccc(CNC(=O)c2c(C)noc2C(C)C)c1,111.4%
18,COc1ncc(CN2CC[C@@](C)(O)[C@H](Oc3cccc(F)c3)C2)cn1,2.732%
19,CC(=O)N1CCOC2(CCCN(Cc3ccc(N(C)C)cc3)C2)C1 (centres undefined),-2.682%
20,O=C(Cc1cccc(O)c1)NC1CCN(c2cccc(Cl)c2)C1 (centres undefined),1.358%
21,CNC(=O)COC1COC2(CCN(c3ncccn3)CC2)C1.O=C(O)C(F)(F)F (centres undefined),21.38%
22,Cc1ccc(C)c(NS(=O)(=O)c2cc3c(c(C(=O)O)c2)OCCO3)c1,110.3%

row,SMILES,Percent Effect
1,CC(NC(=O)N1CCC(n2cncn2)CC1)c1ccc(F)cc1F (centres undefined),-3.93%
2,O=C(O)C(F)(F)F.O=C(O)C(F)(F)F.O=C(O)C(F)(F)F.O=C(c1ccncc1)N1CCN(Cc2cccnc2)c2ncccc2C1,105.3%
3,Fc1cc(CN2CCOC3(CCOCC3)C2)ccc1OC(F)F,-0.1745%
4,Cc1ccc(-c2nc(CNCC3CN(C)CCO3)co2)cc1 (centres undefined),108.3%
5,COc1ccc(F)cc1C(=O)N1CCC2(CCC(=O)N(C(C)C)C2)CC1,-13.7%
6,CN(C(=O)NCCCNc1ccccn1)C1CCS(=O)(=O)C1 (centres undefined),-6.562%
7,Cc1nc(CSCCC(=O)NCc2ccncc2)cs1,95.93%
8,Cc1ccc(-c2nc(CCNCc3ccncc3)co2)cc1,83.41%
9,O=C(Nc1nncs1)NC1CCc2ccccc21 (centres undefined),-2.226%
10,COCCNC(=O)[C@]12COC[C@H]1CN(C1CCOCC1)C2,-42.69%
11,COc1ccc(NC(=O)c2cnc(N(C)C3CCCCC3)nc2N)cc1,-20.25%
12,C/C=C(\C)CN1C[C@H](NC(=O)c2cc[nH]c2C)[C@@H](C2CC2)C1,-10.95%
13,NC(=O)C(Nc1cccc(CO)c1)c1ccc(Br)cc1 (centres undefined),-1.327%
14,O=C1NC[C@@]2(C(=O)O)CN(Cc3cccc(CN4CCOCC4)c3)C[C@@H]12,-10.55%
15,CCc1ccc(CCC(=O)N2CCOCC2c2ncon2)cc1 (centres undefined),5.794%
16,CCn1cc(NC(=O)C2CCN(Cc3noc(C(C)C)n3)CC2)cn1,3.174%
17,Fc1cnc(N2CCOC3(CCN(Cc4ccsc4)CC3)C2)nc1.O=C(O)C(F)(F)F.O=C(O)C(F)(F)F,-10.48%
18,O=C(c1ccncc1)N1CCC(Cc2cnc3[nH]ccc3c2)CC1,127.1%
19,Cc1nc(C)c(CC(=O)NCc2cccnc2OC2CCCC2)c(=O)[nH]1,2.143%
20,Cc1nc(CN2CCCC(NCc3ccc4c(c3)CCO4)C2)no1 (centres undefined),109.8%
21,Cc1cc(C(=O)N2CCCC3(C=Cc4ccccc4O3)CC2)cc(=O)[nH]1 (centres undefined),7.842%
22,Cn1cnc2c1CCN(Cc1csc(C3CCCCC3)n1)C2,104.6%

row,SMILES,Percent Effect
1,CN(C)c1ccc(C(O)CNS(=O)(=O)C2CC2)cc1 (centres undefined),-7.172%
2,COc1cc(C(C)NCc2cscn2)ccc1SC(F)F (centres undefined),-37.81%
3,CCN1CCC(CNC(=O)Nc2cnn(CC(N)=O)c2)C1 (centres undefined),-9.388%
4,Cc1nn(C)c(N(C)C)c1CNCc1cccnc1N(C)C,64.69%
5,O=C(NCCc1ccc(Cl)s1)NCc1nnc2n1CCC2,3.587%
6,CCS(=O)(=O)N1C[C@@H](O)[C@H](Oc2cccc(F)c2)C1,115.8%
7,Cc1nc(N2CCCC2C(=O)NC(C)(C)CO)nc2ccccc12 (centres undefined),-14.27%
8,CCc1nn(C)c(Cl)c1CN1CCC2(C1)CN(C)C(=O)O2 (centres undefined),121.6%
9,Cc1ccc(CNC(=O)NCc2cccnc2N(C)C)s1,-3.895%
10,CCc1[nH]c2c(CNC(=O)C3CCS(=O)(=O)CC3)cc(C)cc2c1C,-6.161%
11,COCC(=O)N1CCN(C(=O)C2(c3ccc(C)c(OC)c3)CC2)CC1,8.797%
12,c1ccc(-c2nc(CNC3CCCN(c4cccnn4)C3)no2)cc1 (centres undefined),-14.96%
13,Cc1ccc(N2CCc3c(CN(C)Cc4ccco4)cncc3C2)nn1.Cl.Cl,99%
14,Cc1nc(C)c(-c2ccn(CC(=O)Nc3cnn(C)n3)n2)s1,-4.351%
15,C[S+]([O-])c1nncn1CCCc1ccc(Cl)cc1 (centres undefined),1.023%
16,CC1(C(=O)N2CCN(c3cnccn3)CC2)CNCCO1 (centres undefined),114.6%
17,CC(C)c1noc(CN2CCN(C(=O)c3ccc(F)cc3)CC2)n1,109.7%
18,CN1C[C@H](O)[C@]2(CCN(Cc3ccc(F)c(F)c3)C2)S1(=O)=O,108.2%
19,CCOCC1CN(S(C)(=O)=O)Cc2cnn(C)c21 (centres undefined),-13.89%
20,COC(=O)c1ccc(Cl)c(CN(C)Cc2ncnn2C)c1,-12.36%
21,CCn1cc2c(n1)CN(S(=O)(=O)Cc1ccccc1)CC2COC (centres undefined),10.82%
22,CCN1C(=O)C[C@@H]2[C@@H]1CCN2S(=O)(=O)c1ccc(OC)cc1,1.644%

row,SMILES,Percent Effect
1,Cc1nc(C2CCCN(C(=O)C3=NN(C(C)C)C(=O)CC3)C2)no1 (centres undefined),-5.623%
2,CCN(CC)C(=O)c1cc(-c2cccc(Cl)c2)no1,-14.84%
3,Cc1cccc(OCCCNC(=O)NC(C)c2nncn2C)c1 (centres undefined),6.947%
4,O=C(NCC1CCCCO1)c1cc(Cn2cnc3ccccc32)[nH]n1 (centres undefined),-5.339%
5,N#Cc1ccc(OC2CCN(C(=O)c3ccc(Br)o3)CC2)nc1,22.17%
6,Cc1nc2ccc(C(=O)N3CCN(CCO)[C@@H]4CS(=O)(=O)C[C@@H]43)cc2o1,-12.01%
7,COc1cccc(CN(C)CCCn2cnc3c(N)ncnc32)c1,85.72%
8,CCC1CN(CCCNS(C)(=O)=O)c2ccccc2O1 (centres undefined),-7.766%
9,CN(CC1CCCCO1)c1nc2c(cc1C(N)=O)CCC2 (centres undefined),-5.698%
10,Cc1occc1C(=O)NCCOc1ccc(C(F)(F)F)cn1,-9.163%
11,O=C(N1CC(c2cccnc2)C1)C1(c2ccc(F)cc2)CCOCC1,1.587%
12,O=C1CCCC2(CCN(C(=O)c3cnccn3)CC2)N1,-3.096%
13,CS(=O)(=O)CCC(=O)NC1CC(c2ccccc2Cl)C1 (centres undefined),-3.689%
14,Cc1cc(C(=O)N(C)Cc2cnn(C)c2)c(NC(=O)C(C)(C)C)s1,-6.693%
15,COc1ccc(CCNC(=O)NC2CC(=O)N(c3ccccc3)C2)cc1 (centres undefined),13.52%
16,Cc1noc(C[C@@H]2COC[C@H]3CN(S(=O)(=O)C4CC4)C[C@@H]23)n1,6.683%
17,COc1ccc(CN(CCC#N)CCN2CCOCC2)cc1OC,124%
18,CNC(=O)C1(CCCc2ccccn2)CCN1Cc1coc(C)n1 (centres undefined),87.23%
19,C=C(C)COc1ccccc1C(=O)N(C)C(C)c1c(C)n[nH]c1C (centres undefined),-35.55%
20,CN(C)Cc1cnc(CC2CCN(CCc3ccccc3)CC2)cn1,90.66%
21,CC(C)Nc1ccc2c(c1)C1(CCOCC1)C(=O)N2c1ccsc1,-5.936%
22,COc1ccc(C)c2c1N(C(=O)c1cnc3onc(C)c3c1)CCC2,2.409%

row,SMILES,Percent Effect
1,CC1CCCCN1Cc1nc(C2CC2)no1 (centres undefined),23.82%
2,Cc1ccc2nc(C(=O)N3CC(c4cccnc4)C3)cn2c1,95.05%
3,Cc1ccnc(NCCNC(=O)Cc2c(C)[nH]c3c(C)ccc(C)c23)c1,-11.21%
4,CNC(=O)[C@@H]1C[C@H]2CN(Cc3csc(C)n3)C[C@H]2N1C(C)C.O=C(O)C(F)(F)F.O=C(O)C(F)(F)F,116.9%
5,CCS(=O)(=O)NCC(=O)N(C1CC1)C1Cc2ccccc2C1,0.1274%
6,O=C(NC1CC1)c1cc2c(nc1O)CC(c1cccs1)CC2=O (centres undefined),2.644%
7,Cn1nnnc1SCCNC(=O)C1CCN(C(=O)C2CCC2)CC1,1.92%
8,CCCc1nnc(SCC(=O)Nc2cc(C(C)(C)C)nn2C)[nH]1,5.759%
9,O=C(NC1CC1)[C@H]1COC[C@H]2CN(c3ncc(F)cn3)C[C@H]21,-1.694%
10,CC(=O)N1CC[C@H](c2nnc(Cc3c[nH]c4ccccc34)o2)C1,-6.086%
11,CC(C)CN1CC[C@@H]2[C@H](CC1)N(S(C)(=O)=O)CCS2(=O)=O.O=C(O)C(F)(F)F,96.88%
12,CSCCCN1CCC(c2nnc(Cn3ccnc3)n2C2CC2)CC1,14.62%
13,O=c1[nH]c(N2CCOCC2)nc2c1CN(Cc1cccnc1)CC2,111.6%
14,COc1ccc(CNc2nc(C3CC3)no2)cc1OC,-4.91%
15,COc1ccc(CNC[C@H]2COCc3nc4cccnc4n32)cc1,-4.105%
16,Cn1cccc1C(CNC(=O)COc1ccc(Cl)cc1Cl)N1CCCC1 (centres undefined),-0.05475%
17,CC1CCC(NC(=O)Nc2ccc(CC(=O)N(C)C)cc2)CC1 (centres undefined),5.136%
18,Cn1cccc1C(=O)N[C@@H]1CN(CC2CC2)[C@@H]2COC[C@@H]21.O=C(O)C(F)(F)F,-18.52%
19,Cc1ncc(CN2CCC(CNS(=O)(=O)C3CC3)C2)cn1 (centres undefined),-9.849%
20,COCc1nc2cc(NCc3cc[nH]n3)ccc2o1,-2.175%
21,c1ccc2c(Cc3nnc([C@H]4CCN(C5CCCCC5)C4)o3)c[nH]c2c1,3.447%
